Experimental data: the supplement of paper PMC6555819

system: VDR:RXRa (NR concentration 270 nM, RXRa partner concentration 90 nM); assay: PBM binding z-score (relative to random genomic background probes); higher = stronger binding; sequences stand for … in GC…GCGATTGACAGCGTAGAATGAAGG
Method: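 Protein-binding microarray (Agilent 4x180K custom design, double-stranded 60-nt probes: 5' GC cap, 34-nt variable region, 24-nt constant primer region; full probe sequence given). Purified or IVT nuclear receptor:RXRα heterodimers (3:1 NR:RXRα, mostly 270:90 nM) or homodimers were incubated for 1 h in PBS with 2% milk and no ligand, then detected with Alexa488 antibodies. Fluorescence from o1-orientation probes (~5 replicates averaged) was converted to z-scores against 500 random hg19 background probes. Variable regions are seed direct-repeat (DR0–DR5) sites, all their single-nucleotide variants and half-site ablations.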

Going from TCTTATAGATCAGCAGGTTAAGAAAGCTGGCCAA to TAGACTAGGTCAGATCGGGCCAGTATACGCTATA, the PBM binding z-score rises from 0.455 to 0.598.

Compared with AGAACGAGGGCACGCTGAGTTGTTAGCAGAGTAG, TGTCAAAGTTCAAAGTTAACGTAAGTATCCACAC is higher in PBM binding z-score: 1.6 for the first, 4.57 for the second.

Compared with CAAACTAGGTCACCGGAAGGTCGAAGTCCGCATG, AATTACGGGTCAACGAGGTTATAGCACGCGTATA is higher in PBM binding z-score: 4.47 for the first, 7.73 for the second.

Compared with TTACCAGGGTGAAAGGTCGTTGATGCACGCCTTG, CCTACTGGGCCAAAGGTCATTGATTCCAATGCTC is higher in PBM binding z-score: 3.28 for the first, 4.75 for the second.

Going from CGAACTAGGTCATCCAGGACGGTGAATACATTGA to TAGCCTCGGTCATGGGCCAGTATACCACGCGAAC, the PBM binding z-score falls from 3.72 to -0.162.

Going from ATATGTAGGTTAAGGGTCATTAAGGTTGGTTCGC to ATCTCTAGGTAAAGTTCAGGGAAAGATCGATAGA, the PBM binding z-score falls from 6.19 to 1.73.

Going from TCATATTGGTAAAAGGTGAAAGTCGGTGTGGTAA to TCGAGTAGGTTAGTCGGAGCATTCAGCCAACATA, the PBM binding z-score falls from 1.64 to -0.307.

Compared with CGAACCAGGGCATGAGTTGATAGCAAATGCCGAT, CGAACTAGGGCAAGGACAGTGAATCTCCGCACGC is lower in PBM binding z-score: 0.253 for the first, -0.473 for the second.

Compared with CCGAGTAGGTTGTGGGGCATTCAGGCAACGGTGA, CAAACTAGATCAAGGTCAAAGTCGGTTTGTGCCA is higher in PBM binding z-score: -0.367 for the first, 4.12 for the second.

Compared with ATCTCTAGGTAAAGCTAGTTCAGTGAATGCAAAT, TAGCCGAGGTCATGGGCCAGTATACCACGCGAAC is higher in PBM binding z-score: 0.818 for the first, 5.46 for the second.

Compared with GGAGCGAGGGCAAGTTGATAGCAGAGTTTGATGG, CCAGACAGGTGAGAAGGTATCTCAGCCTCGATTA is lower in PBM binding z-score: 0.407 for the first, -0.224 for the second.

Going from CAAACTAGGTCAAGAGGTCAGAGTCCGCTTCCCG to CCTAGTTGCTCAAGGTCACACACGCTATAGGTAC, the PBM binding z-score falls from 4.89 to 4.26.

Going from TCATATAGGTAAATGCAAGGTGAAAGTCCGATCT to CCGGCTGGGGCAAAGGTTACCATACTCAGTACGA, the PBM binding z-score rises from 1.37 to 1.58.

First: AGTCAAAGTTCACTAGGTAACGTACGATTCAGCT
Second: AGAATGAGGTTATTAAGATCAGTGAATTGCGGTC
The PBM binding z-score of the first is higher: 4.24 for the first, 2.5 for the second.

Compared with TAGCCTAGGTGATGGGCCAGTATACCACGCGAAC, CCGAGTAGGTTATGGGGCATCCAGGCAACGGTGA is higher in PBM binding z-score: -0.726 for the first, -0.0665 for the second.

First: ATAAGTAGGTTAAGGGTCATTCAGGTTGGTTCGC
Second: CATCCAAGGTCAAGGTCAGTGAAAGAGACTCGAA
The PBM binding z-score of the first is higher: 5.89 for the first, 5.07 for the second.

Compared with GGTACAGGGTCAAGGCCAGAGTACGCGTATTGAT, TCTCGGAGGACATGAAAGGTCAGAGCTCGACATC is lower in PBM binding z-score: 4.52 for the first, 2.81 for the second.

Compared with CGAACTAGGTAATTGACAGGACAGTGAATAGTAA, AGAATGAGGTTAAGATCAGGGTAACAGAATACAT is higher in PBM binding z-score: -0.257 for the first, 2 for the second.

First: CCTGCTATGTCATGGTCAGCTAATCTACAGTATG
Second: TCTCGGACGACACGAAGGTCAGAGCTTTCCAGAG
The PBM binding z-score of the first is lower: -0.0549 for the first, 1.2 for the second.

Going from ATCGAAAGGTCGAAGGTGGGTATACCCACCCGAA to CATACAGGGTCAGCTAGGCCAGACTAGGGACGGC, the PBM binding z-score rises from 2.54 to 3.86.
